Laboratory results from PubChem BioAssay AID1159580 (chemical genetic matrix, 2015).
Screen size: about 5,500 compounds; about 2,000 (36%) were called active. Inconclusive results (about 18%) are left out. This is one part of the list. Values without a mark were called inactive. Rule as the data show it: active = normalized growth mostly below about 0.91 (no sharp cut-off); inconclusive = no clear call, values can overlap the other calls; inactive = mostly above about 0.92.

Test: chemical genetic growth profiling, strain panel (AID 1159580);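 also: tested at 20 µM; growth read once vehicle control cultures reached saturation at 30 °C; 1 = growth at the plate median or of vehicle wells; lower values mean less growth of the strain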
Conditions: growth OD

`Cc1cc(=O)n2c(-c3ccc(Cl)cc3)csc2n1` gave a normalized growth (S. cerevisiae deletion strains, locus YAL013W, strain DEP1, stronger effect = lower value) of 0.975, a normalized growth (S. cerevisiae deletion strains, locus YBR229C, strain ROT2, stronger effect = lower value) of 0.954 and a normalized growth (S. cerevisiae deletion strains, locus YCL061C, strain MRC1, stronger effect = lower value) of 0.951. The normalized growth (S. cerevisiae deletion strains, locus YDL101C, strain DUN1, stronger effect = lower value) was 0.936, the normalized growth (S. cerevisiae deletion strains, locus YDR150W, strain NUM1, stronger effect = lower value) was 0.976 and the normalized growth (S. cerevisiae deletion strains, locus YEL061C, strain CIN8, stronger effect = lower value) was 0.931. For the same compound, the normalized growth (S. cerevisiae deletion strains, locus YGR078C, strain PAC10, stronger effect = lower value) was 0.96, the normalized growth (S. cerevisiae deletion strains, locus YHR030C, strain SLT2, stronger effect = lower value) was 0.712 and the normalized growth (S. cerevisiae deletion strains, locus YHR087W, strain rtc3, stronger effect = lower value) was 0.927. It also gave a normalized growth (S. cerevisiae deletion strains, locus YJL187C, strain SWE1, stronger effect = lower value) of 0.965, a normalized growth (S. cerevisiae deletion strains, locus YJR043C, strain POL32, stronger effect = lower value) of 0.982 and a normalized growth (S. cerevisiae deletion strains, locus YJR075W, strain HOC1, stronger effect = lower value) of 0.956. The normalized growth (S. cerevisiae deletion strains, locus YLR039C, strain RIC1, stronger effect = lower value) was 0.892, the normalized growth (S. cerevisiae deletion strains, locus YLR058C, strain SHM2 (second series), stronger effect = lower value) was 0.956 and the normalized growth (S. cerevisiae deletion strains, locus YLR085C, strain ARP6, stronger effect = lower value) was 0.826. For the same compound, the normalized growth (S. cerevisiae deletion strains, locus YLR262C, strain YPT6, stronger effect = lower value) was 0.916, the normalized growth (S. cerevisiae deletion strains, locus YML094W, strain GIM5, stronger effect = lower value) was 0.864 (active) and the normalized growth (S. cerevisiae deletion strains, locus YMR219W, strain ESC1, stronger effect = lower value) was 0.96. For the same compound, the normalized growth (S. cerevisiae deletion strains, locus YMR263W, strain SAP30, stronger effect = lower value) was 0.987, the normalized growth (S. cerevisiae deletion strains, locus YNL128W, strain TEP1, stronger effect = lower value) was 0.972 and the normalized growth (S. cerevisiae deletion strains, locus YNL153C, strain GIM3, stronger effect = lower value) was 0.973. For the same compound, the normalized growth (S. cerevisiae deletion strains, locus YNL298W, strain CLA4 (second series), stronger effect = lower value) was 0.947, the normalized growth (S. cerevisiae deletion strains, locus YNL322C, strain KRE1, stronger effect = lower value) was 0.976 and the normalized growth (S. cerevisiae deletion strains, locus YNR030W, strain Alg12, stronger effect = lower value) was 0.943. For the same compound, the normalized growth (S. cerevisiae deletion strains, locus YPL055C, strain LGE1, stronger effect = lower value) was 0.963, the normalized growth (S. cerevisiae deletion strains, locus YPL241C, strain CIN2, stronger effect = lower value) was 0.941 and the normalized growth (S. cerevisiae deletion strains, locus YPR135W, strain CTF4, stronger effect = lower value) was 0.764. It also gave a normalized growth (S. cerevisiae strains, strain wild type, stronger effect = lower value) of 0.96.
